# Reference: PubChem BioAssay (EPA / NIEHS)
# Results filed as inconclusive are left out. Active and inactive are the calls of the source. How the source made its calls: active means hit-call score of the fitted dose curve at least 0.9, where 1 is the maximum; inconclusive means response in the unintended direction; inactive means score below 0.9.
# Assays:
# [1] = TOX21_p53_BLA_p3_viability: Viability Assessment in the Tox21 HCT-116 p53 Agonism Beta-lactamase Assay, Phase 3 (AID 2283593);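 further: cells exposed to compound for 16 h before reading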
# Procedure, shortened: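 HCT116 cells, 4000/well, dosed 5 h after plating by pin transfer (217-fold dilution from DMSO stock) and incubated 16 h at 37C, 5% CO2. Viability read as ATP luminescence with CellTiter-Glo after 30 min at room temperature.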
# [2] = biological target: Cellular tumor antigen p53 (Homo sapiens) (UniProt P04637); test: TOX21_p53_BLA_p3_ratio: Tox21 HCT-116 p53 Agonism Beta-lactamase Assay, Ratio, Phase 3 (AID 2283596)
# Procedure, shortened: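 Cells were seeded at 4000/well, rested 5 h at 37C, then dosed with DMSO compound solutions (217-fold dilution) for 16 h. CCF4-AM substrate was loaded for 2 h at room temperature, and the 460/530 nm emission ratio was fitted for gain of signal versus DMSO.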
# [3] = biological target: Cellular tumor antigen p53 (Homo sapiens) (UniProt P04637); test: TOX21_p53_BLA_p5_ratio: Tox21 HCT-116 p53 Agonism Beta-lactamase Assay, Ratio, Phase 5 (AID 2283599)
# Procedure, shortened: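 HCT-116 p53-bla cells (4000/well) plated 5 h, dosed with compound (217-fold DMSO dilution) for 16 h at 37 C; CCF4-AM substrate 2 h at room temperature. Activity is the 460/530 nm emission ratio (405 nm excitation), fitted in gain-of-signal direction versus DMSO.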
# [4] = TOX21_p53_BLA_p5_viability: Viability Assessment in the Tox21 HCT-116 p53 Agonism Beta-lactamase Assay, Phase 5 (AID 2283600)
# Procedure, shortened: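 ATP luminescence (CellTiter-Glo, 30 min, RT) served as the viability read-out, with loss of signal indicating cytotoxicity. Compounds in DMSO were pinned at a 217-fold dilution onto 4000 cells/well and incubated 16 h, 37C.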
# [5] = biological target: Cellular tumor antigen p53 (Homo sapiens) (UniProt P04637); test: TOX21_p53_BLA_p4_ratio: Tox21 HCT-116 p53 Agonism Beta-lactamase Assay, Ratio, Phase 4 (AID 2283601)
# Procedure, shortened: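 HCT-116 p53 beta-lactamase reporter cells (4000/well) preincubated 5 h, then compound (217-fold dilution of DMSO stock) for 16 h at 37C. CCF4-AM substrate added 2 h at room temperature; 460/530 nm emission ratio fitted upward versus DMSO.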
# [6] = TOX21_p53_BLA_p4_viability: Viability Assessment in the Tox21 HCT-116 p53 Agonism Beta-lactamase Assay, Phase 4 (AID 2283597);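 further: hits lower the luminescence signal meaning cytotoxicity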
# Procedure, shortened: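 ATP content by CellTiter-Glo luminescence, 30 min RT, read after the beta-lactamase ratio step. Cells: HCT116, 4000/well, compound added after 5 h, exposure 16 h at 37C. Signal loss = reduced viability.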
# Cellular tumor antigen p53 (Homo sapiens), sequence (P04637 whole entry, looked up): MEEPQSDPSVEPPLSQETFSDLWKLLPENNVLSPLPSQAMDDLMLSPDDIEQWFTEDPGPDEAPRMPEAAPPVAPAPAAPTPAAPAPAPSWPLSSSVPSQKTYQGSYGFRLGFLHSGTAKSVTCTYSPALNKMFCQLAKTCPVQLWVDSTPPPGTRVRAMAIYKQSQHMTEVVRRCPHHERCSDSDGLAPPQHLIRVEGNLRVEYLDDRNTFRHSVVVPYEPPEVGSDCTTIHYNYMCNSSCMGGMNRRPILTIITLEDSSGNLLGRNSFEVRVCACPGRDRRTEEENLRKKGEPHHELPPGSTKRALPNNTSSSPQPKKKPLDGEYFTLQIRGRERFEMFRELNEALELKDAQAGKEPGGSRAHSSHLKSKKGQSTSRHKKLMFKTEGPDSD
structure (smiles),measurement,setting,value
Nc1ccc(C(=O)NCC(=O)O)cc1,outcome,[1],inactive
same,outcome,[2],inactive
same,outcome,[3],inactive
same,outcome,[4],inactive
same,outcome,[5],inactive
O=P(O)(O)OP(=O)(O)OP(=O)(O)O,outcome,[1],inactive
same,outcome,[2],inactive
same,outcome,[3],inactive
same,outcome,[4],inactive
same,outcome,[5],inactive
Cc1ccc(NC(N)=O)cc1,outcome,[1],inactive
same,outcome,[3],inactive
OC1CCCc2ccccc21 (stereo not drawn),outcome,[1],inactive
same,outcome,[4],inactive
same,outcome,[5],inactive
CCCCCCCC/C=C\CCCCCCCC(=O)OCCCC,outcome,[1],inactive
same,outcome,[4],inactive
Cc1cc(O)c(Cl)cc1C,outcome,[1],inactive
same,outcome,[3],inactive
same,outcome,[4],inactive
Cn1c(N)nc2nc[nH]c2c1=O,outcome,[1],inactive
same,outcome,[5],inactive
CCOC(=O)Nc1ccc2c(c1)N(C(=O)CN(C)C)c1ccccc1CC2,outcome,[1],inactive
same,outcome,[4],inactive
CC(=O)OCC(=O)[C@@]1(O)CC[C@H]2[C@@H]3C[C@H](C)C4=CC(=O)C=C[C@]4(C)[C@H]3[C@@H](O)C[C@@]21C,outcome,[1],inactive
same,outcome,[6],inactive
same,outcome,[3],inactive
same,outcome,[5],inactive
CCCCCCCCCCCC[N+](C)(C)CCCS(=O)(=O)[O-],outcome,[1],inactive
same,outcome,[6],inactive
same,outcome,[3],inactive
same,outcome,[5],inactive
O=C(O)/C=C/c1cnc[nH]1,outcome,[1],inactive
same,outcome,[6],inactive
same,outcome,[5],inactive
CCNC(=O)[C@@H]1CCCN1C(=O)[C@H](CCCN=C(N)N)NC(=O)[C@H](CC(C)C)NC(=O)[C@@H](CC(C)C)NC(=O)[C@H](Cc1ccc(O)cc1)NC(=O)[C@H](CO)NC(=O)[C@H](Cc1c[nH]c2ccccc12)NC(=O)[C@H](Cc1cnc[nH]1)NC(=O)[C@@H]1CCC(=O)N1,outcome,[1],inactive
same,outcome,[3],inactive
CN1CCN(CCC(=O)N2c3ccccc3Sc3ccc(C(F)(F)F)cc32)CC1,outcome,[2],inactive
O=C1N=C2SCCN2C(=O)C1Cc1ccc(Cl)cc1 (stereo not drawn),outcome,[1],inactive
same,outcome,[6],inactive
same,outcome,[4],inactive
CCCCC/C=C\C/C=C\CCCCCCCC(=O)NC(C)c1ccccc1 (stereo not drawn),outcome,[1],inactive
same,outcome,[3],inactive
COC(=O)[C@@H](N)Cc1ccc(O)c(O)c1,outcome,[1],inactive
same,outcome,[3],inactive
CC(CC(=O)O)CC(C)(C)C (stereo not drawn),outcome,[1],inactive
same,outcome,[6],inactive
same,outcome,[4],inactive
CCN(CC)CC(=O)Nc1c(C)cccc1C,outcome,[1],inactive
same,outcome,[3],inactive
same,outcome,[5],inactive
C[C@H]1O[C@H](O[C@H]2[C@H](O)[C@@H](O)[C@@H](O[C@H]3[C@H](O)[C@@H](O)[C@H](O)O[C@@H]3CO)O[C@@H]2CO)[C@H](O)[C@@H](O)[C@@H]1N[C@H]1C=C(CO)[C@@H](O)[C@H](O)[C@H]1O,outcome,[1],inactive
same,outcome,[3],inactive
same,outcome,[4],inactive
same,outcome,[5],inactive
CCCSSC(CCO)=C(C)N(C=O)Cc1cnc(C)nc1N,outcome,[2],inactive
COC(=O)CC[C@H](N)C(=O)O,outcome,[1],inactive
same,outcome,[3],inactive
Cc1cccc(C)c1N(CCCc1cccnc1)C(=O)C(C)N (stereo not drawn),outcome,[1],inactive
same,outcome,[3],inactive
same,outcome,[5],inactive
CCN1CCCC(OC(=O)C(c2ccccc2)c2ccccc2)C1 (stereo not drawn),outcome,[2],inactive
COc1ccc(C)cc1[N+](=O)[O-],outcome,[1],inactive
same,outcome,[3],inactive
same,outcome,[4],inactive
Cc1nnc(C(=O)NC(C)(C)c2nc(C(=O)NCc3ccc(F)cc3)c(O)c(=O)n2C)o1,outcome,[2],inactive
O=C(O[C@@H](C(=O)O)[C@@H](OC(=O)c1ccccc1)C(=O)O)c1ccccc1,outcome,[1],inactive
same,outcome,[3],inactive
same,outcome,[4],inactive
CCCCC(=O)O[C@]1(C(=O)CO)CC[C@H]2[C@@H]3CCC4=CC(=O)CC[C@]4(C)[C@H]3[C@@H](O)C[C@@]21C,outcome,[1],inactive
same,outcome,[6],inactive
same,outcome,[4],inactive
same,outcome,[5],inactive
O=C(O)CC/C=C\CC[C@@H]1[C@@H](N2CCCCC2)[C@@H](O)C[C@@H]1OCc1ccc(-c2ccccc2)cc1,outcome,[2],inactive
CCCCNc1c(C(=O)OCC)c(C)nc2c1cnn2CC,outcome,[1],inactive
same,outcome,[6],inactive
same,outcome,[4],inactive
same,outcome,[5],inactive
CC(C)Cc1ccc([C@H](C)C(=O)O)cc1,outcome,[1],inactive
same,outcome,[4],inactive
ONc1ccccc1,outcome,[1],inactive
same,outcome,[5],inactive
CC(CCc1ccc(O)cc1)NCC(O)c1ccc(O)cc1 (stereo not drawn),outcome,[2],inactive
Cc1c(O)cc2c(c1C)O[C@](C)(CCC[C@H](C)CCC[C@H](C)CCCC(C)C)CC2,outcome,[1],inactive
same,outcome,[6],inactive
same,outcome,[3],inactive
same,outcome,[5],inactive
c1ccc2cnncc2c1,outcome,[1],inactive
same,outcome,[3],inactive
same,outcome,[5],inactive
Nc1ncnc2c1ncn2CCOCP(=O)(O)O,outcome,[1],inactive
same,outcome,[4],inactive
same,outcome,[5],inactive
CCC(=O)c1cccc(Cl)c1,outcome,[1],inactive
same,outcome,[4],inactive
same,outcome,[5],inactive
CCC(=O)OC(OP(=O)(CCCCc1ccccc1)CC(=O)N1C[C@H](C2CCCCC2)C[C@H]1C(=O)O)C(C)C (stereo partly drawn),outcome,[1],inactive
same,outcome,[6],inactive
same,outcome,[4],inactive
same,outcome,[5],inactive
COc1ccc(C2CNC(=O)C2)cc1OC1CCCC1 (stereo not drawn),outcome,[1],inactive
same,outcome,[5],inactive
CN1CCN2c3ncccc3Cc3ccccc3C2C1 (stereo not drawn),outcome,[2],inactive
CC(=O)Nc1ccc(S(=O)(=O)Nc2cc(C)on2)cc1,outcome,[1],inactive
same,outcome,[3],inactive
same,outcome,[4],inactive
O=C(Oc1ccccc1C(=O)O)c1ccccc1O,outcome,[1],inactive
same,outcome,[6],inactive
same,outcome,[4],inactive
same,outcome,[5],inactive
O=C1CCCc2ccccc21,outcome,[2],inactive
same,outcome,[6],inactive
same,outcome,[3],inactive
same,outcome,[4],inactive
same,outcome,[5],inactive
CC(C)(O/N=C(\C(=O)N[C@@H]1C(=O)N2C(C(=O)[O-])=C(C[n+]3ccccc3)CS[C@H]12)c1csc(N)n1)C(=O)O,outcome,[2],inactive
same,outcome,[6],inactive
same,outcome,[3],inactive
same,outcome,[4],inactive
same,outcome,[5],inactive
C=COCCCCO,outcome,[2],inactive
same,outcome,[6],inactive
same,outcome,[3],inactive
same,outcome,[5],inactive
CS(=O)(=O)c1ccc([C@@H](O)[C@@H](COC(=O)CN)NC(=O)C(Cl)Cl)cc1,outcome,[2],inactive
same,outcome,[6],inactive
same,outcome,[4],inactive
CNC1(C)C2CCC(C2)C1(C)C (stereo not drawn),outcome,[2],inactive
same,outcome,[6],inactive
same,outcome,[3],inactive
same,outcome,[4],inactive
same,outcome,[5],inactive
C[N+]1(C)CCN(CC(O)(c2ccccc2)C2CCCCC2)CC1 (stereo not drawn),outcome,[2],inactive
same,outcome,[6],inactive
same,outcome,[4],inactive
CCOC(=O)[C@H](CCc1ccccc1)N[C@@H](C)C(=O)N1Cc2cc(OC)c(OC)cc2C[C@H]1C(=O)O,outcome,[2],inactive
same,outcome,[6],inactive
same,outcome,[4],inactive
O=C(c1ccc(F)cc1)C1CCN(CCn2c(=S)[nH]c3ccccc3c2=O)CC1,outcome,[2],inactive
same,outcome,[6],inactive
same,outcome,[3],inactive
same,outcome,[4],inactive
Oc1cc(O)cc(O)c1,outcome,[2],inactive
same,outcome,[6],inactive
same,outcome,[3],inactive
same,outcome,[4],inactive
CC(C(=O)O)c1ccc2c(c1)Cc1cccnc1O2 (stereo not drawn),outcome,[2],inactive
same,outcome,[6],inactive
same,outcome,[3],inactive
same,outcome,[4],inactive
CCN(CC)CCOc1ccccc1C(=O)CCc1ccccc1,outcome,[2],inactive
same,outcome,[6],inactive
Cc1c[nH]c2ccccc12,outcome,[2],inactive
same,outcome,[6],inactive
same,outcome,[3],inactive
same,outcome,[4],inactive
same,outcome,[5],inactive
O=C(c1ccc2c(c1)C(=O)OC2=O)c1ccc2c(c1)C(=O)OC2=O,outcome,[2],inactive
same,outcome,[6],inactive
same,outcome,[3],inactive
same,outcome,[5],inactive
OCc1c2ccccc2cc2ccccc12,outcome,[2],inactive
same,outcome,[6],inactive
same,outcome,[3],inactive
same,outcome,[5],inactive
O=C(O)C(O)[C@H](O)[C@@H](O)[C@H](O)[C@H](O)CO (stereo partly drawn),outcome,[2],inactive
same,outcome,[6],inactive
same,outcome,[3],inactive
same,outcome,[4],inactive
same,outcome,[5],inactive
Cn1nnnc1SCC1=C(C(=O)O)N2C(=O)[C@@H](NC(=O)[C@H](O)c3ccccc3)[C@H]2SC1,outcome,[2],inactive
same,outcome,[6],inactive
same,outcome,[3],inactive
same,outcome,[5],inactive
[Cl-].[Cl-].[NH-]CC[NH-].[Pt+4],outcome,[2],inactive
same,outcome,[6],inactive
CC(C)CCCC(=O)O,outcome,[2],inactive
same,outcome,[6],inactive
COc1ccc(C2(C#N)CCC(C(=O)O)CC2)cc1OC1CCCC1 (stereo not drawn),outcome,[2],inactive
same,outcome,[6],inactive
same,outcome,[3],inactive
same,outcome,[4],inactive
Cc1ccc(N(CC2=NCCN2)c2cccc(O)c2)cc1,outcome,[2],inactive
same,outcome,[6],inactive
same,outcome,[3],inactive
same,AC50,[5],30.4 µM (active)
O=C1CCN(c2ccccc2)N1,outcome,[2],inactive
same,outcome,[6],inactive
same,outcome,[4],inactive
CC#CCC(C)[C@H](O)/C=C/[C@@H]1[C@H]2C/C(=C/CCCC(=O)O)C[C@H]2C[C@H]1O (stereo partly drawn),outcome,[2],inactive
same,outcome,[6],inactive
same,outcome,[5],inactive
CN(C)CCCN1c2ccccc2Sc2ccccc21,outcome,[2],inactive
C=CC[N+]1([C@H]2C[C@H]3[C@@H]4CC[C@H]5C[C@H](O)[C@@H](N6CCOCC6)C[C@]5(C)[C@H]4CC[C@]3(C)[C@H]2OC(C)=O)CCCC1,outcome,[2],inactive
same,outcome,[6],inactive
same,outcome,[3],inactive
CC(C)(C)C(=O)OCOP(=O)(COCCn1cnc2c(N)ncnc21)OCOC(=O)C(C)(C)C,outcome,[2],inactive
same,outcome,[6],inactive
O=[N+]([O-])c1cc(Cl)c(Cl)c(Cl)c1Cl,outcome,[2],inactive
same,outcome,[6],inactive
same,outcome,[5],inactive
O=C(CCN1CCN(CCO)CC1)N1c2ccccc2Sc2ccc(C(F)(F)F)cc21,outcome,[2],inactive
same,outcome,[6],inactive
same,outcome,[3],inactive
same,outcome,[5],inactive
CN(C)CCCOc1nn(Cc2ccccc2)c2ccccc12,outcome,[2],inactive
same,outcome,[6],inactive
NS(=O)(=O)c1ccccc1Cl,outcome,[2],inactive
same,outcome,[6],inactive
same,outcome,[4],inactive
same,outcome,[5],inactive
CN1CCN(C2=Nc3ccccc3Oc3ccc(Cl)cc32)CC1,outcome,[2],inactive
same,outcome,[6],inactive
same,outcome,[3],inactive
same,outcome,[5],inactive
CN(C)CCN1C(=O)c2ccccc2N(C)c2ccccc21,outcome,[2],inactive
CC(=O)CC(=O)Nc1ccc(S(=O)(=O)O)cc1,outcome,[2],inactive
same,outcome,[6],inactive
same,outcome,[3],inactive
CCCCOCCCC,outcome,[2],inactive
same,outcome,[6],inactive
same,outcome,[4],inactive
same,outcome,[5],inactive
CN(C)CCCSc1ccccc1NC(=O)/C=C/c1ccccc1,outcome,[2],inactive
same,outcome,[6],inactive
CCN(CCCc1ccccc1)CCCc1ccccc1,outcome,[2],inactive
same,outcome,[6],inactive
same,outcome,[5],inactive
Nc1nc(N)c(-c2ccccc2)s1,outcome,[2],inactive
same,outcome,[6],inactive
same,outcome,[3],inactive
same,outcome,[4],inactive
same,outcome,[5],inactive
